About 7,300 (2.2%) of roughly 330,000 compounds were called active. The sample holds actives, similar compounds and a random draw of the others, so the mix is not that of the screen.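 The calls were made as follows: active = inhibition of at least 40%; inactive = the rest.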

The nature of this assay: growth inhibition of tim10-1 ts yeast – luminescence, uHTS, primary screen (AID 463190).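 Also: mutant grown at 25 °C; 0% = DMSO wells with yeast and 100% = wells holding no yeast.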 The note with it: S. cerevisiae tim10-1 ts strain growth, BacTiter-Glo, 24 h; at 20 µM; stronger effect = higher value.
Turning to `C=CCOc1ccc(/C=C2/C(=O)ON=C2C)cc1OCC`, the inhibition – broadly, the relative decrease from the control value, in per cent – was 5.79% (inactive).

`CCOC(=O)c1ccc(N=C2SC(C(=O)NC)CC(=O)N2CCc2ccccc2)cc1` (centres undefined): the inhibition was 8.86% (inactive).

In the case of `OCc1nc(CO)n(Cc2ccccc2)n1`, the inhibition is 4.38% (inactive).

Consider `Cc1nc2sc(C(=O)c3ccccc3)c(N)c2c2c1CCCC2`, for which the inhibition is 42.2% (active).

On to `COc1ccc(C)cc1S(=O)(=O)NCCc1ccccc1`, for which the inhibition was 22.2% (inactive).

Turning to `O=C(Nc1cccc(F)c1)c1coc(=O)c(Br)c1`, the inhibition is 18.9% (inactive).

As for `Cc1onc(-c2ccccc2Cl)c1C(=O)N(Cc1ccc(N(C)C)cc1)C(C)C`, the inhibition is 23.4% (inactive).

For `CN(C)C(=O)c1ccc2c(c1)C1C3CCC(C3)C1C(c1ccccc1)N2` (centres undefined), the inhibition is 46% (active).

For `CCCCn1ccnc1C(=O)c1cccc(S(=O)(=O)N2c3ccccc3CC2C)c1` (centres undefined), the inhibition is 29.3% (inactive).

For the compound `O=C(CCNS(=O)(=O)c1ccccc1C(F)(F)F)Nc1ccncc1`, the inhibition was -1.52% (inactive).

For `COc1ccc(C(=O)NCC(=O)N/N=C/c2ccc([N+](=O)[O-])s2)cc1OC`, the inhibition was 16.7% (inactive).

As for `Cc1ccccc1OCC(=O)Nc1ccc(N2CCN(C(=O)C(C)C)CC2)c(Cl)c1`, the inhibition was 63.3% (active).

For the compound `CCNC(=S)N(CCc1c(C)[nH]c2ccc(C)cc12)Cc1ccco1`, the inhibition is 45.6% (active).

As to `Cc1cc(C)c([N+](=O)[O-])cc1-c1ccc(/C=N/NC(=O)c2nonc2N)o1`, the inhibition is -16.4% (inactive).

`CCn1nc(C)c(NC(=O)/C=C/c2ccc(OC)c(COc3ccc(Br)cc3)c2)c1C`: the inhibition was 52.1% (active).

Take `CSc1nnc(C2CCCN(CC(=O)Nc3ccccc3N3CCOCC3)C2)n1C(C)C` (centres undefined): the inhibition is -3.94% (inactive).

On to `CCN=C1S/C(=C\c2cc(Br)ccc2OCC(=O)OCC)C(=O)N1CC`, for which the inhibition was 25.5% (inactive).

With `CCc1ccc(OCC(=O)NCC(c2ccc(Cl)cc2)N2CCCCC2)cc1` (centres undefined), the inhibition was 34.1% (inactive).

With `Brc1ccc(-c2noc(-c3ccccc3)n2)o1`, the inhibition is 11.2% (inactive).

As to `COc1ccc(N2CCN(C(=O)CCSCc3ccccc3F)CC2)cc1`, the inhibition was 40.2% (active).

Turning to `O=C(Nc1nnc(-c2ccc(Cl)cc2)o1)c1ccccc1Br`, the inhibition is 6.25% (inactive).

Consider `N/C(Cc1ccc([N+](=O)[O-])cc1)=N\OC(=O)C1CCCCC1`, for which the inhibition is 61.6% (active).

As to `O=C(NCc1ccco1)c1nc2ncccn2n1`, the inhibition was 1.9% (inactive).

As for `COc1cccc(C(=O)NNC(=O)c2cccc(F)c2)c1`, the inhibition is -28.3% (inactive).

In the case of `CCc1nnc(NC(=O)CSc2nnc(-c3ccncc3)n2Cc2ccccc2)s1`, the inhibition was 10.1% (inactive).

Regarding `COC(=O)c1c(C(=O)OC)c(-c2cccc(C)c2)n2c1CS(=O)C2` (centres undefined), the inhibition was 10.8% (inactive).

With `c1ccc(-c2nc(NCc3ccco3)c3ccccc3n2)cc1`, the inhibition is 51.3% (active).

On to `CC12CN(NC(=O)c3ccc(Cl)cc3)C3(C#N)CC1CCC23C` (centres undefined), for which the inhibition is 36.5% (inactive).

For the compound `COc1ccc(C2C(C(=O)Nc3ccccc3OC)=C(C)Nc3nnnn32)c(OC)c1` (centres undefined), the inhibition was 0.795% (inactive).

`O=[N+]([O-])c1ccc(N/N=C2/CCCCC2c2ccccn2)c([N+](=O)[O-])c1` (centres undefined): the inhibition is 42% (active).

Turning to `CC(C)(C)c1cnnn1-c1ccc([N+](=O)[O-])cc1`, the inhibition was 12% (inactive).

`CCOc1ccc(CN2CCN(Cc3ccon3)CC2CCO)cc1` (centres undefined): the inhibition is 9.62% (inactive).

As to `CCc1ccccc1NC(=O)Cc1cn(C)c2ccccc12`, the inhibition was 24.8% (inactive).

On to `O=C1C=C(c2cc(C(F)(F)F)cc(C(F)(F)F)c2)C[C@@H](c2ccc3c(c2)OCO3)C1`, for which the inhibition is -2.52% (inactive).

For the compound `Cc1ccc(NC(=O)NC(=O)N(C2CCCCC2)S(=O)(=O)c2ccccc2)cc1`, the inhibition is 13.6% (inactive).

Take `O=C(CS(=O)(=O)c1ccccc1)Nc1ccc(S(=O)(=O)Nc2ccccn2)cc1`: the inhibition is 0.086% (inactive).

As to `O=C(Cc1ncc(C(F)(F)F)cc1Cl)Nc1cccc(Br)c1`, the inhibition was 47.5% (active).

As for `Cc1cc(C)c(NC(=O)c2oc3ccccc3c2COc2ccccc2)c(C)c1`, the inhibition is 17% (inactive).

As for `C/C(CC(=O)Nc1cccc(F)c1)=N\NC(=O)C(=O)NC1CCCCC1`, the inhibition is 15.5% (inactive).

Regarding `CCOc1ccc(OCC)c(-c2c(=O)n(OCc3ccc(Cl)cc3)c3ccccc3[n+]2[O-])c1`, the inhibition is 26.2% (inactive).

With `CCC1(CC)NC(=O)N(Cc2nc3ccccc3s2)C1=O`, the inhibition is 9.64% (inactive).

In the case of `O=C(NCc1ccccc1)C(c1cccnc1)N(C(=O)c1csnn1)c1ccc(F)cc1` (centres undefined), the inhibition is -25% (inactive).

As for `CCOC12CC(C)(C)CC(C)(CC3=C1C(=O)CC(C)(C)C3)C2` (centres undefined), the inhibition was 17.6% (inactive).

`CCN(c1ccccc1)S(=O)(=O)c1ccc2[nH]c(=O)[nH]c2c1`: the inhibition is 11.5% (inactive).

For the compound `COc1ccccc1CNC(=O)c1ccc(SC)cc1OC`, the inhibition is 41.4% (active).

With `COc1ccc(-n2c(=S)[nH]c3sc4c(c3c2=O)CCc2ccccc2-4)cc1`, the inhibition was 6.58% (inactive).

As for `COc1ccc(NS(=O)(=O)c2ccc3oc(SCC(N)=O)nc3c2)cc1`, the inhibition is 6.21% (inactive).

With `COC(=O)C(NS(=O)(=O)c1ccc(F)cc1)c1ccccc1` (centres undefined), the inhibition was 13.7% (inactive).

For `COC(=O)N(NC(=O)C(O)(C(C)C)C(C)C)c1ccccc1`, the inhibition is -7.63% (inactive).

With `COC(=O)c1cccc([N+](=O)[O-])c1CS(=O)(=O)c1ccc(C)cc1`, the inhibition was 24.5% (inactive).

Regarding `Cc1ccc(NNC(=O)c2c(F)cccc2Cl)cc1Cl`, the inhibition is 14% (inactive).

Take `CCCCOC(=O)CCCc1ccc([N+](=O)[O-])cc1[N+](=O)[O-]`: the inhibition is 28.7% (inactive).

For the compound `Cc1ccc(CSCC(N)C(=O)O)cc1` (centres undefined), the inhibition is 13.8% (inactive).

As to `COc1ccc(-c2c(C#Cc3ccsc3)c3cc(-c4ccc(CN5CCOCC5)cc4)ccc3n2C)cc1`, the inhibition was 15.1% (inactive).

On to `CCC(NC(=O)c1ccccc1NC(=O)c1ccccc1)C(=O)NNC(=O)CSc1nc2ccccc2o1` (centres undefined), for which the inhibition is 11% (inactive).

As for `COc1ccc(-c2nnc(SCC(=O)c3ccco3)n2-c2ccccc2)cc1`, the inhibition was 23.4% (inactive).

Take `COc1ccc2oc(-c3cccc(NC(=O)CSc4ccc(Cl)cc4)c3)nc2c1`: the inhibition was 21.6% (inactive).

On to `CCc1nn(CCCC(=O)Nc2ccc(C)cc2C)c(=O)c2cc3occc3n12`, for which the inhibition is 41.6% (active).

For the compound `COc1ccc(-c2cc3ncccc3cn2)cc1`, the inhibition was 8.87% (inactive).

Values taken from PubChem BioAssay AID463190 (Sanford-Burnham Center for Chemical Genomics, 2010).
